# Marburg entry inh: inhibitors of Marburg virus binding or cell entry; AID 540276; Potency, µM (highest dose often 37.8 µM), for inactives: at the highest dose activity change, negative = inhibition, most hits filed as inhibitors; 300,000 tested, 1.8% active; Marburg virus pseudotyped entry inhibition, cell reporter; calls by dose curve; tested in HEK293 cells
# Lassa entry inh: inhibitors of Lassa virus binding or cell entry. Lassa virus pseudotype entry inhibition, cell reporter. Potency, µM (top dose mostly 37.9 µM), for inactives: top-dose activity change, negative = inhibition, hits mostly inhibitors. 300,000 tested, 1.2% active. AID 540256; calls by dose curve; tested in HEK293 cells; further: nearly all actives have a fitted effect of over 50% in size
# AMA1-RON2 inh: inhibitors of Plasmodium falciparum AMA1-RON2 interaction; AlphaScreen AMA1-biotinylated RON2 peptide binding; Potency, µM (highest dose often 58.2 µM), for inactives: top-dose activity change, negative = inhibition, actives largely listed as inhibitors; 360,000 tested, 0.2% active; AID 720542;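 further: 0% = vehicle wells and -100% = peptide control; nearly all actives have a fitted effect of over 45% in size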
#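 AMA1 (3D7) with his tag at 25 nM final met compounds first, then biotinylated RON2 peptide at 25 nM; detection used donor plus acceptor beads, 10 µg/mL apiece, read by AlphaScreen after 30 min at room temperature.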
# AmpC no deterg: AmpC beta-lactamase inhibition without detergent. P00811. AmpC nitrocefin hydrolysis, absorbance 480 nm, 0.0001% Triton. Potency, µM (doses to about 57.1 µM), for inactives: top-dose activity change, negative = inhibition, most hits filed as inhibitors. 330,000 tested, 0.52% active. AID 485341;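 further: plate controls were no compound for no effect and no enzyme for full effect; nearly all actives have a fitted effect of over 20% in size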
# Target sequence (P00811 whole entry, looked up): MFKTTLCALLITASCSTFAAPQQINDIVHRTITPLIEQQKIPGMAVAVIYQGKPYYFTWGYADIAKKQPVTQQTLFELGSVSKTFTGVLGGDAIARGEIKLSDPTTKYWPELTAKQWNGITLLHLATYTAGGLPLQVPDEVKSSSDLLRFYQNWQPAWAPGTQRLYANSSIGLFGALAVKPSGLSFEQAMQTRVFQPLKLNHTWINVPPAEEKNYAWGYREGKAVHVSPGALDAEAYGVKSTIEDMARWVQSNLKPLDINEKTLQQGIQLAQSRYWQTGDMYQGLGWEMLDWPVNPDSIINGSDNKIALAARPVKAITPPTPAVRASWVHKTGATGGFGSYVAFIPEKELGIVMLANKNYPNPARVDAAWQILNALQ
#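 20 mM phosphate pH 7.0 + 0.01% (detergent screen) or 0.0001% Triton X-100; 5.3 nM AmpC reagent; cpd preinc 15 min RT; nitrocefin (800 uM stock) to start; A480 q20 s × 4 min; Activity was normalised to no-enzyme and no-compound control wells.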
# AmpC inh detg: AmpC beta-lactamase inhibition with detergent present. Potency, µM (series often up to 114 µM), without a hit: top-dose activity change, negative = inhibition, most hits filed as inhibitors. P00811. AmpC hydrolysis of nitrocefin, absorbance 480 nm, 0.01% Triton. 370,000 tested, 0.041% active;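 further: 0% = no-compound wells and -100% = no-enzyme wells; nearly all actives have a fitted effect of over 25% in size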
#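 AmpC (5.3 nM in the dispensed reagent) in 20 mM phosphate pH 7.0 with 0.01% (detergent screen) or 0.0001% Triton X-100 was preincubated with compounds for 15 min at room temperature. Nitrocefin was then added from an 800 uM solution, and hydrolysis was followed at 480 nm.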
# Active calls of the source: *; u = inconclusive; x = no result shown; ! = repeats disagree; [ ] = dose if it differs, or a comment. The list is not random: actives were taken first. Their share in the collection is about 2.3%. Unless noted, the call rests on the fitted dose curve; in most records, active means well fitted curve in the direction sought with a large enough effect; inconclusive means small, poorly fitted or top-dose-only effect, or another doubt; inactive means no such curve, though single readings can be large; an effect the other way counts as inactive or inconclusive. Unless noted, on the % scale 0 is the no-effect control and ±100 the full control effect; potency means the concentration at half of the fitted maximal effect.
SMILES,Marburg entry inh,Lassa entry inh,AMA1-RON2 inh,AmpC no deterg,AmpC inh detg
O=C(Nc1ccc(Cl)cc1Cl)C1=Cc2ccccc2OC1,u,13µM*,12%,-23%,-13%
Cc1ccccc1NC(=S)N(Cc1ccccn1)Cc1ccccc1Cl,u,u,72%,-17%,u
O=c1c(O)cccc2cc(O)c(O)c(O)c12,x,x,2.5µM*,10µM*,u
COc1cccc(NS(=O)(=O)c2ccc3[nH]cc(C(=O)N(C)C4CCCCC4)c(=O)c3c2)c1,x,16%[46.1 µM],x,x,-2%
COc1ccc(NC(=O)C2CCN(S(=O)(=O)c3cccc4cccnc34)CC2)cc1,x,x,-1%,56µM*,3%
COCC1CCCN(Cc2cn(Cc3ccccc3)nc2-c2cc3ccccc3o2)C1 (configuration not stated),2.5µM*,u,-3%,148%,4%
Cc1ccsc1CN(C(=O)c1oc2cc(Br)ccc2c1C)C1CCS(=O)(=O)C1 (configuration not stated),u,u,x,x,-9%
COc1ccc(OCCNc2c([N+](=O)[O-])c(=O)oc3ccccc23)cc1,x,x,-7%,28µM*,u
O=C(NCCc1ccccc1)c1ccc2c(c1)N(Cc1ccccc1)C(=O)c1ccccc1S2=O (configuration not stated),u,-17%[46.1 µM],x,x,-1%
O=C(CCS(=O)(=O)c1nc(-c2cccs2)cc(C(F)(F)F)n1)Nc1ccc(OC(F)(F)F)cc1,u,u,x,x,0%
O=S(=O)(NCC(c1cccs1)S(=O)(=O)c1ccccc1)c1ccccc1 (configuration not stated),x,-2%[46.1 µM],x,x,0%
CCOC(=O)N1CCc2c(sc3c2C(=O)NC(c2ccccc2)N3)C1 (configuration not stated),3.2µM*,u,9%,-20%,-12%
COc1ccc(-c2c(C)nn3c(N4CCC(C(=O)NCCN(C)C)CC4)cc(C)nc23)cc1OC,21µM*,1%,-6%,30%,2%
Cc1[nH]c2ccc(C(=O)OCC(=O)NC3(C#N)CCCCC3)cc2c1C,u,6.3µM*,-16%,-37%,-4%
c1ccc(Nc2ncnc3sc4c(c23)CCC4)cc1,-4%,22%,10%,-21%,-8%
Cc1ccc2c(c1)NC(=O)C(CC(=O)NCCCN1CCCC1)O2 (configuration not stated),x,x,-1%,14%,-13%
CCOc1ccc(S(=O)(=O)N(C(=O)c2ccncc2)c2ccc3oc(C)c(C(=O)OC)c3c2)cc1,10µM*,u,x,x,-10%
FC(F)(F)c1cc(-c2ccccc2)nc(N2CCCCC2)n1,-2%,-2%,31%,-15%,-1%
Cc1ccc(Cc2c(C)c(C#N)c3[nH]c4ccccc4n3c2=O)cc1,x,x,3%,-31%,-9%
CC(=NNC(=S)N1CC2CCC(CC2)C1)c1ccccn1,x,x,97%,x,x
COC(=O)c1sccc1S(=O)(=O)Nc1ccc(S(N)(=O)=O)cc1,-2%,-2%,-16%,-10%,-7%
CCC(C(=O)N1CCN(c2ccccc2F)CC1)n1nc(C)c2sc3ccccc3c2c1=O (configuration not stated),18%[46.1 µM],u,x,x,26%
Clc1ccc2c(c1)C(OC1CN3CCC1CC3)c1ccccc1CS2 (configuration not stated),u,u,-10%,83%,2%
COc1ccc(CN(C)C(=O)c2ccc(OCC(=O)Nc3cccc(C(F)(F)F)c3)c(OC)c2)c(OC)c1,u,u,72%,186%,-6%
Cc1ccc(C(=O)c2cn(Cc3cccc(C)c3)c3nc(C)ccc3c2=O)cc1,u,-27%[46.1 µM],x,x,10%
SMILES,Marburg entry inh,Lassa entry inh,AMA1-RON2 inh,AmpC no deterg,AmpC inh detg
Clc1ccc(C(c2ccc(Cl)cc2)n2cc[n+](CC(OCc3ccc(Cl)cc3Cl)c3ccc(Cl)cc3Cl)c2)cc1 (configuration not stated),13µM*,x,-5%,54%,-10%
O=C1C(Cl)=C(NCCc2ccccc2)C(=O)c2ccccc21,u,u,13µM*,x,x
O=[N+]([O-])c1cccc(NC(=S)N2CCN(S(=O)(=O)c3ccccc3)CC2)c1,-6%,-27%,7%,22µM*,5%
CC(C)NC(=O)C1CCN(C(=O)c2cc3sccc3n2Cc2ccc(F)cc2)CC1,8.2µM*,u,9%,23%,-2%
CC1CCN(C(=O)CCN2C(=O)/C(=C/c3cccs3)SC2=S)CC1,u,5.6µM*,10%,-21%,-12%
O=C(Cn1cnc2ccccc21)Nc1ccc(SC(F)F)cc1,3.2µM*,-16%[46.1 µM],2%,-18%[11.4 µM],-14%
CCOc1ccc(NC(=O)CSc2cn(CC(=O)N3CCOCC3)c3ccccc23)cc1,x,8%[46.1 µM],x,x,7%
CCOC(=O)c1[nH]c(C)c(C(=O)N2CCN(c3ccccc3)CC2)c1C,-18%,9%,-2%,76%,-6%
COc1ccc(NC(=O)C2SC(=S)N=C2N)cc1 (configuration not stated),9%,x,x,x,x
COc1cccc(C(=O)Oc2c(CN3CCOCC3)cc(Cl)c3cccnc23)c1,8.2µM*,u,-74%,39%,-5%
O=C(NCc1cccnc1)c1cc(Sc2ccc(F)cc2F)nc2ccccc12,11µM*,u,-15%,22%,-9%
COc1cc2ncnc(NCc3ccc(C)cc3)c2cc1OC,u,-6%,3%,83%,-1%
COc1cc(CNC(C)C23CC4CC(CC(C4)C2)C3)ccc1OCC(=O)NC(C)(C)C (configuration not stated),6.3µM*,u,-12%,75%,6%
CC(C)C(=O)Nc1ccc(NC(=O)c2ccccn2)cn1,11µM*,u,113%,-23%,u
O=C(Nc1ccc(N2CCCC2)c(Cl)c1)c1ccco1,u,12µM*,-17%,-6%,u
CCOC(=O)/C=C/C(=O)Nc1ccc(S(=O)(=O)N2CCc3ccccc32)cc1,x,x,-1%,16µM*,-11%
COc1ccc2[nH]c(=O)c(CN(Cc3cccs3)C(=S)Nc3cccc(C)c3)cc2c1,4.5µM*,u,-9%,-45%,-11%
Cc1ccc(/C=N/Nc2ccc(C(=O)O)cc2)s1,u,1.1µM*,-5%,-20%,1%
COc1ccc(-n2cc(C(=O)c3ccccc3O)cn2)cc1,u,4µM*,-8%,-36%,3%
Cc1ccccc1-n1nc(C)c2cc(C(=O)N3CCOCC3)sc21,2%,-4%,6%,28%,-7%
O=C(Nc1nnc(-c2ccccc2)o1)c1ccc(Cl)cc1,13µM*,u,73%,x,-1%
COc1cc(NC(=O)Cn2c(=O)oc3cc(S(=O)(=O)N4CCCCCC4)ccc32)cc(OC)c1,x,-24%[46.1 µM],x,x,8%
